TWEAK Fn14 block: inhibitors of TWEAK-Fn14 signaling, primary screen, luciferase reporter cells, uHTS; TWEAK-stimulated Fn14 reporter cells, luciferase luminescence, 8 h; inhibition, % at 10 µM; 360,000 compounds, 2% hits; in the data active = inhibition above about 50%
HSP90 refold inh: HSP90 inhibitors, primary screen, cell lysate, luminescence. 290,000 compounds, 0.91% hits. Rabbit reticulocyte lysate, luciferase refolding luminescence, 3 h. AID 1789, 2009. inhibition, % at 5.6 µM. Heat shock protein HSP 90 (rabbit reticulocyte lysate; luciferase refolding);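 active = inhibition above the screen-wide mean plus 3 SD, computed separately per campaign, cut at about 16% in these data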;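 also: inhibitors lower the luminescence because luciferase stays unfolded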
aSyn 5UTR inh: MLPCN primary screen, SNCA 5' untranslated region; inhibition, % (tested at 7.5 µM); 300,000 compounds, 0.82% hits; alpha-synuclein 5'UTR reporter, inhibitor activity; in the data active = inhibition above about 60%; inconclusive = no clear call, values can overlap the other calls;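 also: H4 neuroglioblastoma cells stably carrying SNCA 5'UTR luciferase fusion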
TRAIL sens C8: viability loss with TRAIL in NB7+C8 cells, primary screen, TRAIL sensitizer project, cell-based, ATPlite luminescence; inhibition (viability loss, TRAIL sensitization), % at 10 µM; 360,000 compounds, 1% hits;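 active = compounds causing at least 50% loss of cell viability in the single-dose screen, relative to plate controls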
TROY NFkB inh: inhibitors of TROY-driven NF-kB signaling, primary screen, Q293 LMP1-TROYcd cells, NF-kB luciferase, uHTS. Q293 LMP1-TROYcd NF-kB luciferase reporter, 4 h. inhibition, % at 10 µM. 360,000 compounds, 0.98% hits. AID 1347056, 2019;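 active = compounds whose plate-normalised and pattern-corrected inhibition of the luciferase reporter signal at the single screening dose is 50% or more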
HIF-2a block: HIF-2a reporter inhibitors, primary screen, luminescence, 786-0 RCC cells. 786-0 RCC cells HIF-2a reporter, luciferase luminescence, overnight. inhibition, % at 18.8 µM. 360,000 compounds, 0.72% hits. AID 624352, 2012;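 active = inhibition of the luminescence signal of 40% or more relative to plate controls, in a single-dose primary screen at 18.75 µM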
Mdm2 MdmX conf: retested Mdm2-MdmX interaction blockers, confirmation, cell-based, luminescence, single concentration, set 2 | shares compounds with HIF-2a block | SaOS-2 split-luciferase Mdm2/MdmX complementation | inhibition, % at 8 µM | 740 compounds, 99% hits | AID 504601, 2011;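 active = mean inhibition of the luminescence signal across two replicates at or above 26 percent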
Target sequence (O15151 whole entry, looked up): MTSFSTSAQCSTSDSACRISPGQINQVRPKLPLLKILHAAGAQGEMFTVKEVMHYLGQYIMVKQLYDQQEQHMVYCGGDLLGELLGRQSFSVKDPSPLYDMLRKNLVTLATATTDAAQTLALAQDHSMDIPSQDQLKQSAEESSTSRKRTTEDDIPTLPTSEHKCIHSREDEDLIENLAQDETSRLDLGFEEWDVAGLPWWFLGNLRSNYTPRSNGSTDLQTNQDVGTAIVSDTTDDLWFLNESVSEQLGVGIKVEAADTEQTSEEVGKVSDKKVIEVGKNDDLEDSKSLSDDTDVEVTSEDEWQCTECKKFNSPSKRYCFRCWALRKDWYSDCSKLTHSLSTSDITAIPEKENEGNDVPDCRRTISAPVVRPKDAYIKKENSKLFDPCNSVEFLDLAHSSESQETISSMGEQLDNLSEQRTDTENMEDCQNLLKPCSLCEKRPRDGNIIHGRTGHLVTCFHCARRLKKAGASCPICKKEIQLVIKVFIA
Target sequence (Q00987 whole entry, looked up): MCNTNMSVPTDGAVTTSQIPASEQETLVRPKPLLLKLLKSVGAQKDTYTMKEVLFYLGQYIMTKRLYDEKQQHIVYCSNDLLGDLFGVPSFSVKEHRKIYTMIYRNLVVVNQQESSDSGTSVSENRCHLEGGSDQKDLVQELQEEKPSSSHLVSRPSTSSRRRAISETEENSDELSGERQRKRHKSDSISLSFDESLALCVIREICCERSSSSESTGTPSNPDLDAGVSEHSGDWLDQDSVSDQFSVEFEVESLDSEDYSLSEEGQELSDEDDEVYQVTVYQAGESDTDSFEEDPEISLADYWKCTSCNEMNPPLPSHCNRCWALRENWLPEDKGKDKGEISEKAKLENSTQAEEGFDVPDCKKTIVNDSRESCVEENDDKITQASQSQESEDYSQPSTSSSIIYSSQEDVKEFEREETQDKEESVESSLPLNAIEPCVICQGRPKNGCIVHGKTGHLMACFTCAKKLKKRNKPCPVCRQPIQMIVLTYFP
HIF-2a conf: HIF-2a reporter inhibitor retest, confirmation, luminescence, 786-0 RCC cells. shares compounds with HIF-2a block. HIF-2a luciferase reporter luminescence, overnight. inhibition, % at 18.8 µM. 1,800 compounds, 56% hits. AID 651580, 2012;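 active = mean inhibition across four replicates of at least 40 percent at the single tested concentration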
HIF-1a counter: HIF-1a luciferase reporter signal reduction – MiaPaCa-2 cells, single concentration, counter-screen for HIF-2a inhibitor project, confirmation; shares compounds with HIF-2a block; MiaPaCa-2 HIF-1a luciferase reporter, desferoxamine, overnight; inhibition, % at 18.8 µM; 1,800 compounds, 72% hits;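 active = mean inhibition of the reporter signal across four replicates at the single tested dose of 50% or more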
Each line names hits and unclear results; the compound was inactive in the other large screens (follow-up assays come after a bar, where shown). This is a sample that favours compounds with a hit; in the whole collection about 3.9% have one here.

COc1ccc(S(=O)(=O)N2CCCCC2)cc1NC(=O)c1ccc([N+](=O)[O-])o1	HIF-2a block 53 | HIF-2a conf inactive | HIF-1a counter 76
COC(=O)c1c(NC(=O)c2ccc([N+](=O)[O-])o2)sc2c1CCN(C(C)C)C2	aSyn 5UTR inh 105, TRAIL sens C8 53 | Mdm2 MdmX conf 84
COc1ccc(Br)cc1[C@H]1[C@H]2C=CC[C@@H](C)[C@@H]2C(=O)N1Cc1ccccc1	HIF-2a block 44 (no result: HSP90 refold inh) | HIF-2a conf inactive | HIF-1a counter inactive
Cn1c(N)c(C(=O)COC(=O)C2Cc3ccccc3CN2S(C)(=O)=O)c(=O)n(C)c1=O (stereo not drawn)	none (no result: HSP90 refold inh, aSyn 5UTR inh)
CC1CC(C)C(=NNC(N)=O)C(C(O)CC2CCC(=O)NC2=O)C1 (stereo not drawn)	HIF-2a block 49 (no result: HSP90 refold inh, aSyn 5UTR inh) | HIF-2a conf inactive | HIF-1a counter inactive
O=C(Nc1ccc(S(=O)(=O)N2CCCC2)cc1)c1ccc([N+](=O)[O-])o1	HIF-2a block 77 (no result: HSP90 refold inh, aSyn 5UTR inh) | HIF-2a conf 50 | HIF-1a counter 94
Cc1ccc2nc(-c3ccc(F)cc3)c(CC3CCCCC3)n2c1	none (no result: HSP90 refold inh, aSyn 5UTR inh)
Cc1ccc(C2CC(c3cccs3)=NN2C(=O)CCl)cc1 (stereo not drawn)	TWEAK Fn14 block 65, TRAIL sens C8 77 | Mdm2 MdmX conf 102
CC(=O)n1nc(-c2ccccc2)nc1NCc1ccc(F)cc1	none
O=C(Nc1ccc(N2CCCCC2)c(S(=O)(=O)Nc2ccccc2Cl)c1)c1cccnc1	none (no result: HSP90 refold inh, aSyn 5UTR inh)
CCOc1ccc(Cl)cc1-c1cc(C(=O)Nc2cc(OC)c(OC)c(OC)c2)[nH]n1	none (no result: HSP90 refold inh, aSyn 5UTR inh)
O=C(Nc1ccc(S(=O)(=O)N2CCOCC2)cc1)c1ccc([N+](=O)[O-])o1	HIF-2a block 67 | HIF-2a conf inactive | HIF-1a counter 78
Clc1ccc2nnnc(-c3ccccc3)c2c1	HIF-2a block 83 | HIF-2a conf 71 | HIF-1a counter 103
CO[C@H]1CN(C)C(=O)c2ccc(NC(=O)C3CCC3)cc2OC[C@H](C)N(Cc2ccccn2)C[C@@H]1C	none (no result: TWEAK Fn14 block, HSP90 refold inh, aSyn 5UTR inh, TROY NFkB inh)
C=CCn1c(C)cc(C(=O)COc2ccc(C)nc2[N+](=O)[O-])c1C	TWEAK Fn14 block 65, HIF-2a block 68 | HIF-2a conf 68 | HIF-1a counter 89
COCC(=O)Nc1cc(Cl)ccc1C	none
OC(c1ccc(-c2ccccc2)cc1)c1ncc(-c2ccc(F)cc2)[nH]1 (stereo not drawn)	none (no result: HSP90 refold inh, aSyn 5UTR inh)
O=C(O)c1ccccc1-c1ccccc1C(=O)NCCCO	HIF-2a block 48 | HIF-2a conf inactive | HIF-1a counter inactive
CC1(C(=O)NCc2ccccc2)CN(S(C)(=O)=O)CC(=O)N1CCc1ccc(O)cc1 (stereo not drawn)	none (no result: TWEAK Fn14 block, HSP90 refold inh, aSyn 5UTR inh, TROY NFkB inh)
COc1cc(OC)cc(C(=O)Nc2cc(C)on2)c1	none
C(=Cc1cnc2ccccc2n1)c1ccc2c(c1)OCO2	TWEAK Fn14 block 98, TRAIL sens C8 86, TROY NFkB inh 81, HIF-2a block 59 (no result: HSP90 refold inh, aSyn 5UTR inh) | HIF-2a conf 92 | HIF-1a counter 99
N#CCOc1ccccc1CNC[C@H]1O[C@@H](n2cnc3c(=O)[nH]c(N)nc32)[C@H](O)[C@@H]1O	none (no result: HSP90 refold inh, aSyn 5UTR inh)
COc1ccc2nc(C)cc(N/N=C/c3ccc(F)cc3)c2c1	aSyn 5UTR inh 93, TRAIL sens C8 93, HIF-2a block 87 | Mdm2 MdmX conf 103
COC(=O)c1ccccc1NC(=O)c1noc2c1CCCC2	none
Cc1ccccc1NC(=O)Cc1nc(COC(=O)c2ccc(S(C)(=O)=O)c([N+](=O)[O-])c2)cs1	TWEAK Fn14 block 69, TRAIL sens C8 54 (no result: HSP90 refold inh, aSyn 5UTR inh) | Mdm2 MdmX conf 100
COc1ccc(C2C(O)C(c3c[nH]c4ccccc34)=NN2C(=O)CCl)cc1 (stereo not drawn)	TWEAK Fn14 block 94, aSyn 5UTR inh 108, TRAIL sens C8 96, HIF-2a block 93 | HIF-2a conf 88 | HIF-1a counter 106
COc1cc(/C=N/NC(=O)c2ccccn2)ccc1OC(=O)c1ccc(Br)cc1	none
CC(=O)c1sc(NC(=O)C2CC(=O)N(Cc3ccccc3)C2)nc1-c1ccccc1 (stereo not drawn)	HIF-2a block 41 (no result: HSP90 refold inh) | HIF-2a conf inactive | HIF-1a counter inactive
O=C(c1ccc(-c2ccccc2)cc1)N1CCC(C(=O)N2CCCC2)CC1	none
O=C(NCc1cccnc1)/C(=C\c1ccc(-c2ccc(Cl)c(Cl)c2)o1)S(=O)(=O)c1ccccc1	TWEAK Fn14 block 105, TRAIL sens C8 93, TROY NFkB inh 89, HIF-2a block 97 | HIF-2a conf 99 | HIF-1a counter 106
CC1(C(=O)Nc2ccc3c(c2)OCCO3)CCC(=O)N1C1CCN(Cc2ccccc2)CC1 (stereo not drawn)	none (no result: HSP90 refold inh, aSyn 5UTR inh)
O=C(NCCc1ccc(F)cc1)Nc1ccc([N+](=O)[O-])cc1	none (no result: aSyn 5UTR inh)
CCOC(=O)COc1ccc(S(=O)(=O)Nc2cccc(SC)c2)cc1	HIF-2a block 50 | HIF-2a conf inactive | HIF-1a counter inactive
CCCC(=O)OCC(=O)NCc1ccc(Cl)cc1	none
Cc1ccc(C2=[N+]([O-])C3(CCCCC3=O)N(O)C2(C)C)cc1 (stereo not drawn)	aSyn 5UTR inh inconclusive, HIF-2a block 44 | HIF-2a conf inactive | HIF-1a counter inactive
Cc1ccccc1NC(=O)COC(=O)c1ccc(S(C)(=O)=O)c([N+](=O)[O-])c1	HIF-2a block 93 | HIF-2a conf inactive | HIF-1a counter inactive
O=C(/C=C/c1ccccc1Cl)c1ccc(O)cc1	none
CC(C)Cn1c(SCC(=O)Nc2cccnc2Cl)nnc1-c1ccco1	none (no result: HSP90 refold inh, aSyn 5UTR inh)
CCCCC(=O)Nc1cccc(-c2csc(-c3ccccc3)n2)c1	none
C=C(CN(C)C)C(=O)c1ccc(C)cc1C	HIF-2a block 90 (no result: HSP90 refold inh, aSyn 5UTR inh) | HIF-2a conf 96 | HIF-1a counter 74
Nc1nc(CSc2nc3ccccc3s2)nc(N2CCOCC2)n1	none
C=C1C(=O)[C@@]23[C@H](O)C[C@@H]4C(C)(C)CC[C@H](O)[C@@]4(C)[C@@H]2CC[C@@H]1[C@H]3O	TWEAK Fn14 block 95, HIF-2a block 91 | HIF-2a conf 94 | HIF-1a counter 107
